Experimental data from PubChem BioAssay (EPA / NIEHS).
Records with an inconclusive call do not appear. Calls of active or inactive are those of the source. The calls were made as follows: active = hit-call score of the fitted dose curve at least 0.9, where 1 is the maximum; inconclusive = response in the unintended direction; inactive = score below 0.9.

Each compound was assayed against human RAR-related Orphan Receptor beta (RORb), RORB (gene 6096) (UniProt Q92753) (assay: ATG_RORb_TRANS: Attagene TRANS-FACTORIAL HepG2 Assay for human RAR-related Orphan Receptor beta (RORb) (AID 2283010)).
Chain of human RAR-related Orphan Receptor beta (RORb), RORB (gene 6096) (Q92753 whole entry, looked up): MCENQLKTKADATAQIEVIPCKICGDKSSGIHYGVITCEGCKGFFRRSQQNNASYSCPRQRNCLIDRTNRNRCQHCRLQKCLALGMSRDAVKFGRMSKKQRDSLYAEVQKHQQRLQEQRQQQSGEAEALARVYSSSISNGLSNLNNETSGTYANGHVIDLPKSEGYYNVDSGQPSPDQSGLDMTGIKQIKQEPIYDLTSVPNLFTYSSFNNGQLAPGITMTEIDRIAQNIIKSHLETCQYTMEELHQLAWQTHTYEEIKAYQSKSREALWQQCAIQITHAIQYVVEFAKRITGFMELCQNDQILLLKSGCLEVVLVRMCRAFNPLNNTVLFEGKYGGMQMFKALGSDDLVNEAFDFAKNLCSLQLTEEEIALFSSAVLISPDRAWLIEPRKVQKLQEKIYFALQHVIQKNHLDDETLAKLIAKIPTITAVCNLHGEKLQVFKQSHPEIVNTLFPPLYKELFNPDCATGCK
Method: ATG_TRANS is a cell-based, multiplexed-readout assay that uses HepG2, a human liver cell line, with measurements taken at 24 hours after chemical dosing in a 24-well plate.ATG_RORb_TRANS is one of 30 assay component(s) measured or calculated from the ATG_TRANS assay. It is designed to make measurements of mRNA induction, a form of inducible reporter, as detected with fluorescence intensity signals by Reverse transcription polymerase chain reaction (RT-PCR) and Capillary electrophoresis technology.Data from the assay component ATG_RORb_TRANS was analyzed into 1 assay endpoint. This assay endpoint, ATG_RORb_TRANS, was analyzed in the positive analysis fitting direction relative to DMSO as the negative control and baseline of activity. Using a type of inducible reporter, measures of mRNA for gain-of-signal activity can be used to understand the reporter gene at the transcription factor-level as they relate to the gene RORB. Furthermore, this assay endpoint can be referred to as a primary readout, because this assay has produced multiple assay endpoints where this one serves a reporter gene function. To generalize the intended target to other relatable targets, this assay endpoint is annotated to the nuclear receptor intended target family, where the subfamily is orphan.
Human liver HepG2 cells are transiently transfected with multiple reporter transcription units (MRTUs) in 6-well plates using FuGene 6 reagent (Roche; 3 ml FuGene/1 mg DNA). The MRTU constructs are regulated by a cis-regulating element (promoter). […] A major difference between the CIS and TRANS system is that in CIS activities of endogenous TFs are measured, whereas the TRANS assay evaluates changes in activities of exogenous, chimeric NR-Gal4 proteins. […] At the end of 24 hour incubation, total RNA was isolated using TriZol reagent (Invitrogen). The isolated RNA is then reverse-transcribed using oligo(dT) primer and Mo-MLV reverse transcriptase (Invitrogen) with DNAse I (Ambion) treatment for 30 min. The one-tenth of the produced cDNA was amplified by PCR using Taq DNA polymerase (Invitrogen) and two reporter sequence-specific primers. The PCR products were fluorescently labeled by primer extension with 6-arboxyfluorescein (6-FAM) 5'-labeled reporter sequence-specific primer (2 min at 95 C, 20 s at 68 C and 10 min at 72 C) and these products were digested with 5U of HpaI (New England Biolabs) for 2h at 37 C. The fragments were purified using Qiaquick PCR columns (Qiagen), analyzed on an ABI 3130xL genetic analyzer (Applied Biosystems) with peak positions identified by using a set of X-rhodamine (ROX)-labeled MapMarker1000 molecular weight standards (BioVentures). The raw capillary electrophoresis data was processed using Attagraph software (Attagene).

outcome, inactive:
CCCCCCC(C)(C)S
CCOc1ccc(NC(=O)CC(C)=O)cc1
COc1ccccc1N=Nc1c(S(=O)(=O)O)cc2cc(S(=O)(=O)O)cc(NC(C)=O)c2c1O
OC[C@H]1O[C@@H]2O[C@H]3[C@H](O)[C@@H](O)[C@@H](O[C@H]4[C@H](O)[C@@H](O)[C@@H](O[C@H]5[C@H](O)[C@@H](O)[C@@H](O[C@H]6[C@H](O)[C@@H](O)[C@@H](O[C@H]7[C@H](O)[C@@H](O)[C@@H](O[C@H]8[C@H](O)[C@@H](O)[C@@H](O[C@H]9[C@H](O)[C@@H](O)[C@@H](O[C@H]1[C@H](O)[C@H]2O)O[C@@H]9CO)O[C@@H]8CO)O[C@@H]7CO)O[C@@H]6CO)O[C@@H]5CO)O[C@@H]4CO)O[C@@H]3CO
C=CCOC(=O)CCCCCC
CCCCC(CC)C(=O)OC(C)C (stereo not given)
C=CC(C)(O)CCC=C(C)C (stereo not given)
O=C1NC2NC(=O)NC2N1 (stereo not given)
FC(F)(F)COCC(F)(F)F
COC(=O)c1ccc([N+](=O)[O-])cc1
O=C1OC(=O)c2c(Cl)c(Cl)c(Cl)c(Cl)c21
CCCCCCCCCCCCCCCC(=O)OC/C=C(C)/C=C/C=C(C)/C=C/C1=C(C)CCCC1(C)C
COc1ccccc1[N+](=O)[O-]
CCCC(O)C(O)CO (stereo not given)
C[C@H](CCC(=O)NCC(=O)O)[C@H]1CC[C@H]2[C@@H]3[C@H](O)C[C@@H]4C[C@H](O)CC[C@]4(C)[C@H]3C[C@H](O)[C@]12C
Clc1cc(Cl)c(-c2c(Cl)c(Cl)cc(Cl)c2Cl)cc1Cl
COc1ccc(OC)c(N=Nc2c(O)ccc3ccccc23)c1
CC1(C)CCC[C@]2(C)[C@H]3CCO[C@]3(C)CC[C@@H]12
CCOCCOCCOCC
Cc1ccc2c(c1)C(=O)OC2=O
IC(I)I
CCCCCCCCc1ccc(S(=O)(=O)O)cc1
Cc1ncc([N+](=O)[O-])n1CCO
CC1=NN(c2ccc(S(=O)(=O)O)cc2)C(=O)C1
CN(C)c1cccc(O)c1
O=C(O)c1cc(C(=O)O)cc([N+](=O)[O-])c1
O=c1c(O)c(-c2ccc(O)cc2)oc2cc(O)cc(O)c12
CC(C)OCCO
C#CC(C)(O)CC(C)C (stereo not given)
C=C(C#N)C(=O)OCC
C[Si](C)(C)O[Si](C)(C)C
CC1=C(Br)C(=O)C(Br)=C/C1=C(/c1ccccc1S(=O)(=O)O)c1cc(Br)c(O)c(Br)c1C
CCCCCCCCCCCCS(=O)(=O)Cl
CS(=O)(=O)c1ccc(Cl)cc1
C[C@H]1C[C@@H](O)CC(C)(C)C1
Oc1c(Cl)cc(Cl)c(Cl)c1Cc1c(O)c(Cl)cc(Cl)c1Cl
CC(C)CC(C)CC(O)CC(C)C (stereo not given)
CCC(C)c1cc([N+](=O)[O-])cc([N+](=O)[O-])c1OC(=O)OC(C)C (stereo not given)
Cc1cc(C)nc(NS(=O)(=O)c2ccc(N)cc2)n1
CC(=O)CC(=O)Nc1ccccc1
